The results in this text go back to the supplement of paper PMC9334596.

The assay deals with mPer2Luc MEF. The experiment in a line: PER2::LUC luminescence relative to vehicle control (fold of vehicle); higher = higher PER2::LUC reporter signal. The settings on record: 10 µM. A digest of the protocol: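 Each value gives PER2::LUC luminescence as fold of vehicle control, measured with the ONE-Glo luciferase assay system in mouse embryonic fibroblasts carrying the mPer2Luc reporter. Cells grown in DMEM with 10% FBS at 37 °C and 5% CO2 were seeded at ~3000 per well in 384-well plates. Library compounds were added at 10 μM 48 h later, and readings were taken 24 h and 30 h after treatment.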

Several values for one entry are separate records, joined by “and”; a condition that tells them apart may be missing. Equal entries are not always repeated. Over roughly 5,300 compounds, “PER2::LUC luminescence relative to vehicle control” has its median near 0.96; the highest 2% begin near 1.3. The list comes from a sample in which the highest values are over-represented; it also holds similar structures and randomly drawn compounds.

With `NC(=O)c1ncn(C2OC(COP(=O)(O)O)C(O)C2O)c1N` (configuration not stated), the “PER2::LUC luminescence” value runs as follows: (time after treatment 24 h) 1.36; (time after treatment 30 h) 1.3.
On the same counts, the results for `COCCOc1nc(N)c2[nH]c(=O)n(Cc3ccccc3)c2n1` are 1.21 and 1.13.
The matching figures for `COc1ccc2c(=O)c(CC(=O)O)coc2c1`: 0.908 and 0.978.
On to `CCN(CC)CCNC(=O)c1ccc(N)cc1`, for which the “PER2::LUC luminescence” value was 1.11 (time after treatment 24 h) and 1.27 (time after treatment 30 h).
On the same counts, the results for `O=c1cc(-c2ccc(O)cc2)oc2cc(O)c([C@@H]3O[C@H](CO)[C@@H](O)[C@H](O)[C@H]3O)c(O)c12` are 0.972 and 0.983.
For `CCCCNc1cc(C(=O)O)cc(S(N)(=O)=O)c1Oc1ccccc1`, the “PER2::LUC luminescence” value came out at 1.21 (time after treatment 24 h) and 1.86 (time after treatment 30 h).
On the same counts, the results for `O=C(O)c1cc(=O)c2ccccc2[nH]1` are 1.08 and 0.931.
On the same counts, the results for `CC(=O)Nc1ccc(O)cc1` are 0.846 and 0.81.
On the same counts, the results for `COc1cccc(/C=N/N(C(=O)C(F)(F)F)c2ccc(C)cc2C)c1` are 0.818 and 0.768.
For the compound `CCCCC(CC)COC(=O)c1ccccc1O` (configuration not stated), the “PER2::LUC luminescence” value came out at 1.07 (time after treatment 24 h) and 1.63 (time after treatment 30 h).
The matching figures for `O=c1c(O)c(-c2cc(O)c(O)c(O)c2)oc2cc(O)cc(O)c12`: 1.22 and 1.34.
`NCCc1c[nH]cn1`: the “PER2::LUC luminescence” value is 0.832 and 0.572 (time after treatment 24 h); 0.983 and 0.838 (time after treatment 30 h).
Regarding `CC1=CC(=O)C2=C(C)CC[C@@H]3[C@H](OC(=O)[C@H]3C)[C@@H]12`, the “PER2::LUC luminescence” value is, setting by setting: (time after treatment 24 h) 0.959; (time after treatment 30 h) 0.978.
The matching figures for `CC(C)C[C@H](NC(=O)OCc1ccccc1)C(=O)N[C@@H](CC(C)C)C(=O)NCC(=O)CNC(=O)[C@H](CC(C)C)NC(=O)[C@H](CC(C)C)NC(=O)OCc1ccccc1`: 1.01 and 0.909.
The matching figures for `O=C1/C(=C/c2ccc(O)c(O)c2)Oc2c1ccc(O[C@@H]1O[C@H](CO)[C@@H](O)[C@H](O)[C@H]1O)c2O`: 0.983 and 0.93.
As to `C[n+]1cc(NC(=O)c2cccc(C(=O)Nc3cc4ccccc4[n+](C)c3)n2)cc2ccccc21`, the “PER2::LUC luminescence” value worked out at 0.697 (time after treatment 24 h) and 0.604 (time after treatment 30 h).
On the same counts, the results for `O=C(O)c1cccc(CN2C(=O)/C(=C(\c3ccccc3)c3ccc(Cl)cc3)c3ccccc32)c1` are 1.09 and 1.03.
On the same counts, the results for `C[C@@H]1O[C@@H](O[C@H]2[C@H](Oc3cc(O)c4c(=O)c(O)c(-c5ccc(O)cc5)oc4c3)O[C@H](CO)[C@@H](O)[C@@H]2O)[C@H](O)[C@H](O)[C@H]1O` are 1.24 and 0.968.
On the same counts, the results for `CCc1c(C(=O)NNC(=O)[C@@H](O)c2cc(F)cc(F)c2)ccc(O)c1C` are 1.02 and 1.09.
Turning to `O=c1c(O)c(-c2ccccc2)oc2cc(O)cc(O)c12`, the “PER2::LUC luminescence” value (time after treatment 24 h) came to 1.24 and the “PER2::LUC luminescence” value (time after treatment 30 h) was found to be 1.34.
On the same counts, the results for `COc1c2c(cc3occ(-c4ccc5c(c4)OCO5)c(=O)c13)OC(C)(C)C=C2` are 0.833 and 0.876.
With `N[C@@]1(C(=O)O)CN[C@@H](C(=O)O)C1`, the “PER2::LUC luminescence” value runs as follows: (time after treatment 24 h) 0.997; (time after treatment 30 h) 0.949.
The matching figures for `CON(Cc1ccc(F)cc1)C(=O)/C=C(\O)C(=O)O`: 0.942 and 0.968.
The matching figures for `NC1CCN(O)C1=O` (single isomer, unassigned; (+)): 0.99 and 0.883.
The matching figures for `CS(=O)(=O)c1cc(F)cc2c3c(n(Cc4ccc(Cl)cc4)c12)[C@@H](CC(=O)O)CC3`: 1.13 and 1.09.
On to `C[C@@H]1CCO[C@H]2Cn3cc(C(=O)NCc4ccc(F)cc4F)c(=O)c(O)c3C(=O)N12`, for which the “PER2::LUC luminescence” value is, setting by setting: (time after treatment 24 h) 1.35 and 1.15; (time after treatment 30 h) 1.4 and 1.2.
`O=c1ccn([C@@H]2O[C@H](CO)[C@@H](O)[C@H]2O)c(=O)[nH]1`: the “PER2::LUC luminescence” value is 0.979 (time after treatment 24 h) and 1.03 (time after treatment 30 h).
For the compound `CCCNC(C)(C)COC(=O)c1ccccc1`, the “PER2::LUC luminescence” value by setting is: (time after treatment 24 h) 0.894; (time after treatment 30 h) 0.968.
The matching figures for `CCN1CCC[C@H]1CNC(=O)c1c(OC)ccc(Br)c1OC`: 1.03 and 0.993.
On to `COC(=O)[C@@H]1OC(=O)C2OC23[C@@]1(C)CCC1[C@@]2(C)CCC(=O)C(C)(C)C2C[C@@H](OC(C)=O)[C@]13C` (some centres not stated), for which the “PER2::LUC luminescence” value runs as follows: (time after treatment 24 h) 0.9; (time after treatment 30 h) 0.921.
As to `COc1ccc([C@@H]2OC[C@@H]3[C@H]2CO[C@H]3c2ccc(OC)c(OC)c2)cc1OC`, the “PER2::LUC luminescence” value runs as follows: (time after treatment 24 h) 1.05; (time after treatment 30 h) 1.07.
